Screening data: PubChem BioAssay, National Center for Advancing Translational Sciences (NCATS)
B2AR arrestin – recruits beta-arrestin to the human beta2-adrenergic receptor. beta-arrestin recruitment to beta2AR, cell-based reporter. Potency, µM (doses to about 46.1 µM), without a hit: at the highest dose activation, most hits filed as activators. 330,000 tested, 0.02% active; active = well fitted activation curve with a large enough effect; inconclusive = small, poorly fitted or top-dose-only effect;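 note: potency is the fitted concentration of half-maximal effect; 0% = DMSO controls and full agonism = EC100 isoproterenol or metaproterenol; nearly all actives have a fitted effect of over 65% in size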
DRD3 agonist – agonists of human D3 dopamine receptor; D3R DiscoveRx beta-arrestin cells, luminescence, 90 min; max activation, %; 410,000 tested, 0.58% active; in the data active = max activation above about 30%; note: 0% is about no effect
Target sequence (P35462 whole entry, looked up): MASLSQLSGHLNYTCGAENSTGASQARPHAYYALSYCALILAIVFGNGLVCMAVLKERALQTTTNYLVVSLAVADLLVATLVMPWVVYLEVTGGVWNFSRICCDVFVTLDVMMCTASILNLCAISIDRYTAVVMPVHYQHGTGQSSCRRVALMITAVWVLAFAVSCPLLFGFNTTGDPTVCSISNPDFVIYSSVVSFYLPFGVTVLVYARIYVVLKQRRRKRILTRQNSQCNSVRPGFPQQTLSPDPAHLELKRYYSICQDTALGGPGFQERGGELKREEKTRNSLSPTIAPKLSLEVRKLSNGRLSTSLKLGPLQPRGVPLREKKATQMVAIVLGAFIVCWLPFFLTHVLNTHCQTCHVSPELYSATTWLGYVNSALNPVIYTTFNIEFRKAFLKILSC
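Cells at 1500/well, incubated overnight, then treated with pinned compounds (dopamine as control) for 90 min at 37 degrees C. DiscoveRx reagent added for 30 - 60 minutes at room temperature; luminescence read.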
D3 antag – blocks the human D3 dopamine receptor | 360,000 tested, 2.5% active | D3R cells, DiscoveRx beta-arrestin luminescence, antagonist mode; active compounds read low | AID 652054 | max response, negative = inhibition, % | P35462; in the data active = max response below about -50%; inconclusive = no clear call, values can overlap the other calls; note: % is set by controls: 0 for no effect and ±100 for the full control effect
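Cells expressing the human receptor were seeded at 1500 cells/well, incubated overnight at 37 degrees C in 5% CO2, then exposed to library compounds with dopamine controls for 90 minutes at 37 degrees C before luminescent detection.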
Giardia kill – kills Giardia lamblia; Giardia lamblia trophozoite viability; activity change, % at 7.66 µM, hits read low; 340,000 tested, 0.15% active; AID 540267; in the data active = activity change below about -80%; inconclusive = between about -30% and that limit;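 note: parasites exposed to compound for two days anaerobically before the ATP read; % is set by controls: 0 for no effect and ±100 for the full control effect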
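Each well holds 100 Giardia trophozoites and compound. After two days (48 hrs) at 37 deg C in anaerobic conditions, ATP is quantified by luminescence.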
The depositor's hits bear a star; i = inactive; ? = inconclusive; nt = no result given. This is a sample that favours compounds with a hit; in the whole collection about 2.8% have one here.

SMILES	B2AR arrestin	DRD3 agonist	D3 antag	Giardia kill
CCN1C(=O)c2ccccc2C1Nc1ccc(OCCN2CCCCC2)cc1 (stereo not drawn)	nt	-21	nt	nt
COc1ccc(/C=C/c2nnc(NC(=O)COc3ccc(Cl)cc3)s2)cc1	nt	nt	nt	28
COc1ccc(C(CNC(=O)COc2cc(C)c(Cl)c(C)c2)N2CCCCC2)cc1 (stereo not drawn)	0%	-24	-92*	23
COc1ccc(NC(=O)c2ccc3[nH]c(C)c(C)c3c2)c(OC)c1	0%	-17	-53*	1
CN(C)S(=O)(=O)c1ccc(NC(=O)CSc2nnnn2C)cc1	0%	3	3	5
Cn1c(CN2CCCC2)c(C#N)c2ccccc21	4%	-12	-86*	5
CCN(CC)S(=O)(=O)c1ccc(Cl)c(C(=O)NC2CCN(Cc3ccccc3)CC2)c1	-1%	-6	-65*	-24
Cc1oc(-c2cc(F)ccc2F)nc1CN1CCCN(C(=O)c2ccco2)CC1	0%	-16	-81*	-12
CN1CCN(Cc2ccc(-c3ccc(Cl)cc3)o2)CC1	-1%	-19	-71*	-3
OC1CC2CCC(C1)N2CCCN1c2ccccc2Sc2ccc(Cl)cc21 (stereo not drawn)	nt	-16	-102*	-8
O=[N+]([O-])c1ccccc1/C=C/CN1CCCCC1	1%	-28	-71*	2
COc1ccccc1N1CCN(CCCN2CC(=O)N3CCCCC3C2=O)CC1 (stereo not drawn)	nt	-17	-53*	13
Cc1ccc(CNC(=O)c2ccc3c(=O)n(-c4ccccc4)c(=O)[nH]c3c2)cc1	nt	4	nt	nt
COC(=O)CSc1nnc(-c2ccncc2)n1N	0%	-4	13	5
O=C(CCN1CCCCCC1)Nc1ccc(F)cc1	0%	-37	-84*	-4
CCN(CC)Cc1csc(C(N)=O)c1	-1%	5	-53*	-15
COc1cccc(-c2nc(CN3CCN(C(=O)c4ccco4)CC3)c(C)o2)c1OC	nt	10	0	nt
Cc1ccc(CN2CC(N3CCN(CCO)CC3)CS2(=O)=O)cc1 (stereo not drawn)	nt	-4	-61*	nt
COc1ccc(CNC(=O)CCc2c(C)nc3nc(CNC(=O)OC(C)(C)C)nn3c2C)cc1	nt	8	nt	nt
O=[N+]([O-])c1cc(C(F)(F)F)ccc1NC1CCN(Cc2ccccc2)C1 (stereo not drawn)	0%	-28	-74*	15
COc1ccc(-c2noc(CNS(=O)(=O)c3ccc(Br)cc3)n2)cc1OC	nt	5	nt	nt
O=C(CCCCCNC(=O)N1CCn2c1nc1ccccc12)N[C@@H](C(=O)O)c1ccccc1	0%	4	-7	3
COc1cc(OC)c(N(C)S(=O)(=O)c2cccc(C(=O)OCC(=O)c3c[nH]c4ccccc34)c2)cc1Cl	1%	33*	14	5
COc1ccc(CN2C(=O)C(CC(C)C)Nc3ncnc(N4CCN(c5ccccn5)CC4)c32)cc1 (stereo not drawn)	0%	-31	-29	-12
COc1cc(C=C2CN(C)C(=O)C2=O)ccc1O	nt	-4	-13	nt
SMILES	B2AR arrestin	DRD3 agonist	D3 antag	Giardia kill
Cc1ccc(CN2CCCn3nc(C(=O)NCc4ccc(N(C)C)cc4)cc3C2=O)cc1	nt	10	nt	nt
CC(=O)c1ccc(C)cc1OC(=O)c1cccc(F)c1	0%	14	4	-8
CCCN1C[C@H](CSC)C[C@@H]2c3cccc4[nH]cc(c34)C[C@H]21	-1%	84*	27	-13
CC1(Oc2cccc(C#N)c2)CCN(Cc2csc3ccccc23)C1 (stereo not drawn)	nt	-25	-81*	nt
COc1cccc(CN(Cc2ccco2)c2cnc(S(C)(=O)=O)nc2C(=O)Nc2cccc(Cl)c2C)c1	nt	3	nt	nt
CCCN1CNc2c(c(=O)[nH]c(=S)n2CCc2cc(Cl)ccc2Cl)C1	nt	nt	nt	i
CN1CCN(Cc2c(C#N)c3ccccc3n2C)CC1	0%	-5	-6	-5
O=C(CCS(=O)(=O)Cc1ccc(Cl)cc1)NCCCN1CCN(c2ccccc2F)CC1	0%	2	-70*	16
O=C(c1cccc(Cl)c1)N1CCN(CCCc2ccccc2)CC1	-1%	33*	-18	15
O=C(N/N=C/c1ccccn1)c1cc(-c2ccc(Br)cc2)nc2ccccc12	0%	-52	-95*	-10
Cc1ccc(NC(=O)Cn2c(=O)n(-c3ccc(C)cc3)c(=O)c3ccc(C(=O)NCc4ccccc4Cl)cc32)cc1	nt	-3	nt	nt
CC(=O)c1ccc(OCC(O)CN2CCN(c3ccccn3)CC2)cc1 (stereo not drawn)	0%	56*	-55*	16
COC(=O)/C(=C\c1ccc([N+](=O)[O-])o1)NC(=O)c1ccccc1	0%	2	-18	?
O=c1cc(O)c2ccccc2n1Cc1ccccc1F	0%	3	12	11
COc1ccccc1/C=C/CN1CCC(Oc2ccc(C(=O)N3CCCCC3)cc2)CC1	3%	-50	-105*	15
CC1=C/C(=N\OS(=O)(=O)c2ccccc2)C(C)=CC1=O	0%	-1	-73*	18
Cc1cc(C)c(OCC(O)CN2CCN(c3ccccn3)CC2)c(C)c1 (stereo not drawn)	0%	106*	0	8
CCn1c(C)c(C)c2cc(C(=O)NCCCN3CCCCCC3)ccc21	-1%	-19	-29	-22
CN(C)CCCN(C(=O)CCOc1ccccc1)c1nc2c(F)cccc2s1	0%	-14	-99*	-9
CN(C)S(=O)(=O)c1ccc(Cl)c(NC(=O)COC(=O)c2cc(-c3ccccc3)nc3ccccc23)c1	0%	36*	3	11
Brc1ccc(C2Nc3cccc4cccc(c34)N2)cc1	nt	-12	-63*	-8
Cc1ccccc1-c1nn2c(=O)cc(CN3CCN(C(=O)c4ccccc4Br)CC3)nc2s1	nt	-9	nt	nt
O=C(O)c1c(Cl)c(Cl)c(Cl)c(Cl)c1-c1c2cc(I)c(=O)c(I)c-2oc2c(I)c(O)c(I)cc12	nt	-26	nt	nt
COc1ccccc1-c1nnc(NC(=O)c2ccc(S(=O)(=O)N(C)C)cc2)o1	0%	1	167	7
COc1ccccc1-c1cc2nc(-c3ccccc3)cc(N3CCN(C(=O)c4ccco4)CC3)n2n1	nt	39*	62	nt
SMILES	B2AR arrestin	DRD3 agonist	D3 antag	Giardia kill
Clc1ccc(SCCOCCN2CCCCC2)cc1	-1%	-14	-80*	14
Cc1cccc(C)c1NC(=O)NCCCN1CCN(c2ccccc2)CC1	0%	38*	?	5
CCOC(=O)c1cc([N+](=O)[O-])cc([N+](=O)[O-])c1Sc1ncnc2nc[nH]c12	nt	-25	-86*	-9
COC(=O)c1[nH]c2cc(OC)ccc2c1NC(=O)CCN1CCCCC1	0%	-31	12	28
N#C/C(=C\c1ccc([N+](=O)[O-])cc1)c1ccccn1	0%	-8	-17	2
COc1ccc(-n2nc([N+](=O)[O-])c(=NCCc3ccc(OC)c(OC)c3)n2O)cc1	0%	-20	-17	-94*
